# Article PMC5836133, “The intracellular immune receptor Rx1 regulates the DNA-binding activity of a Golden2-like transcription factor”
# In all, about 16,000 sequences were measured (“e-score”: median about -0.044, highest 2% from about 0.38 on). Many of the other results were omitted from the sample, so the highest values are more common in it than they were.
# Target: T1, GST-NbGlk1(82-244) (Nicotiana benthamiana)
# T1 chain: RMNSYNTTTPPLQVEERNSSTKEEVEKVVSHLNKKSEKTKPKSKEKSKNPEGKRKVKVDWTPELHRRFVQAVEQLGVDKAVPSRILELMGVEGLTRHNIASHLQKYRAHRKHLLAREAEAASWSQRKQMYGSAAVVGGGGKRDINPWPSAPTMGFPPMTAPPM
# Assay: protein-binding microarray; NbGlk1 is a Golden2-like transcription factor of Nicotiana benthamiana; high values mean tight binding
# Details: protein: recombinant; tags: GST (pTH6838); dsDNA, one strand shown
row,Sequence,binding signal
1,AATTTTCA,0.228 ± 0.0322 E-score
2,AATCTTAC,0.375 ± 0.0424 E-score
3,AATCCAGG,0.415 ± 0.00511 E-score
4,AGAATATC,0.4346 ± 0.00342 E-score
5,CACATATC,0.207 ± 0.0307 E-score
6,ATCCGCAG,0.223 ± 0.00544 E-score
7,ATCAGGAA,0.288 ± 0.064 E-score
8,AGATACGC,0.422 ± 0.0238 E-score
9,AATCATCG,0.225 ± 0.0433 E-score
10,AATCTCAA,0.421 ± 0.0141 E-score
11,ATATTCGG,0.228 ± 0.0147 E-score
12,AATAAATC,0.253 ± 0.0219 E-score
13,AATCACAG,0.3111 ± 0.000659 E-score
14,AACAAGAT,0.228 ± 0.0325 E-score
15,ATCTCGAA,0.367 ± 0.06 E-score
16,ATATTTTG,0.274 ± 0.0771 E-score
17,AATCTAGC,0.404 ± 0.00637 E-score
18,ATGCAATC,0.4516 ± 0.0024 E-score
19,ATTCGATC,0.207 ± 0.00438 E-score
20,ATCTCCAG,0.293 ± 0.0251 E-score
21,AGAATCTG,0.4793 ± 0.00413 E-score
22,AAATCCCA,0.4 ± 0.00412 E-score
23,ATCTGTAG,0.3 ± 0.055 E-score

row,Sequence,binding signal
1,AGGGTAAT,0.262 ± 0.0657 E-score
2,ACAATCAG,0.237 ± 0.0723 E-score
3,ATCGTAAA,0.239 ± 0.0266 E-score
4,ATCTCCGC,0.293 ± 0.0913 E-score
5,ATCCGAGA,0.308 ± 0.0203 E-score
6,ATATTATA,0.279 ± 0.00302 E-score
7,ATTTAAAG,0.222 ± 0.0214 E-score
8,ATATTCCC,0.393 ± 0.0225 E-score
9,AGGATATA,0.211 ± 0.0455 E-score
10,AAGGGGAT,0.203 ± 0.0242 E-score
11,AATTTCGG,0.245 ± 0.0953 E-score
12,ATTTCGCA,0.279 ± 0.0966 E-score
13,AGGATCTC,0.402 ± 0.0113 E-score
14,AAAAAAAT,0.286 ± 0.0488 E-score
15,ATTCCCTG,0.323 ± 0.0549 E-score
16,AGCAAGAT,0.309 ± 0.0213 E-score
17,ATATCCGA,0.4021 ± 0.00123 E-score
18,ATTACCCC,0.247 ± 0.0858 E-score
19,AAAATCAA,0.334 ± 0.0377 E-score
20,AAATCTCC,0.439 ± 0.00952 E-score
21,AGATTACA,0.477 ± 0.0126 E-score
22,ATCGCATG,0.29 ± 0.0714 E-score
23,AGAATCGC,0.377 ± 0.00979 E-score

row,Sequence,binding signal
1,AGATTTTC,0.4879 ± 0.00245 E-score
2,ACGCTGAT,0.235 ± 0.108 E-score
3,AATCTGAC,0.417 ± 0.0317 E-score
4,AAGAGATA,0.309 ± 0.0135 E-score
5,ATCCCCGC,0.2 ± 0.0376 E-score
6,AGATTCAT,0.24 ± 0.0201 E-score
7,ACGAGATC,0.41 ± 0.00651 E-score
8,AATCTCTG,0.3738 ± 0.00333 E-score
9,ATATCATA,0.307 ± 0.0181 E-score
10,AAGGAATC,0.396 ± 0.0666 E-score
11,CAATCTAC,0.341 ± 0.0196 E-score
12,AAAGATCT,0.38 ± 0.023 E-score
13,AGAATCCA,0.456 ± 0.0261 E-score
14,ATTCCTTA,0.228 ± 0.0221 E-score
15,ATTACGCA,0.355 ± 0.0219 E-score
16,ACGATTGC,0.345 ± 0.0699 E-score
17,ATATAAAT,0.276 ± 0.0236 E-score
18,AAGCGGAT,0.227 ± 0.0367 E-score
19,ACAGATAT,0.415 ± 0.0135 E-score
20,AAATCAAG,0.318 ± 0.0251 E-score
21,ACAATCCA,0.3331 ± 0.000895 E-score
22,AGATATAT,0.316 ± 0.0185 E-score
23,AGCAAAAT,0.241 ± 0.0294 E-score

row,Sequence,binding signal
1,ATCGCTTC,0.206 ± 0.0242 E-score
2,ATCACGTA,0.257 ± 0.0112 E-score
3,ATCTCTTA,0.337 ± 0.015 E-score
4,AACGAGAT,0.309 ± 0.0377 E-score
5,ACGTGGAT,0.283 ± 0.0431 E-score
6,AGATCACG,0.26 ± 0.003 E-score
7,ACAATATA,0.206 ± 0.0382 E-score
8,CAATCGAA,0.202 ± 0.113 E-score
9,AGCGATCC,0.274 ± 0.0142 E-score
10,AATCCCGG,0.326 ± 0.0261 E-score
11,CAAATACG,0.225 ± 0.0583 E-score
12,ATCCGCAT,0.272 ± 0.0412 E-score
13,ATCATATC,0.329 ± 0.0297 E-score
14,ACCAAAGA,0.208 ± 0.134 E-score
15,ATTCGAAT,0.221 ± 0.203 E-score
16,ATCTCTAA,0.216 ± 0.0218 E-score
17,ATAGATCC,0.21 ± 0.00109 E-score
18,CAAAATCA,0.314 ± 0.00439 E-score
19,ATATTCTG,0.342 ± 0.04 E-score
20,AGATCTGA,0.332 ± 0.0671 E-score
21,ATTTCCAA,0.36 ± 0.0335 E-score
22,ATATCATG,0.373 ± 0.00698 E-score
23,ATCTTTTA,0.259 ± 0.0767 E-score

row,Sequence,binding signal
1,ACAGATAC,0.276 ± 0.00718 E-score
2,AGGATTTC,0.469 ± 0.0121 E-score
3,AAAAGATC,0.301 ± 0.0113 E-score
4,CACAGATA,0.28 ± 0.0657 E-score
5,AATGATAT,0.224 ± 0.0384 E-score
6,AGAAAATC,0.4794 ± 0.0015 E-score
7,AATCTCTC,0.368 ± 0.0262 E-score
8,AAAATCAT,0.302 ± 0.0817 E-score
9,AGGAAATC,0.4891 ± 0.000893 E-score
10,AGATTCCG,0.4631 ± 0.000925 E-score
11,ATTCTCAG,0.32 ± 0.0298 E-score
12,CAATATCC,0.337 ± 0.0344 E-score
13,ATAATCAC,0.214 ± 0.0373 E-score
14,ATTCTGTG,0.25 ± 0.0953 E-score
15,ACGAATCC,0.361 ± 0.00735 E-score
16,AATATCTA,0.402 ± 0.018 E-score
17,AATTATAA,0.243 ± 0.0945 E-score
18,AAAGAATC,0.432 ± 0.00665 E-score
19,ATCTGTTA,0.295 ± 0.102 E-score
20,AGATCCGC,0.34 ± 0.0528 E-score
